# Source: PubChem BioAssay (EPA / NIEHS)
# Calls of active or inactive are those of the source. The calls were made as follows: active = hit-call score of the fitted dose curve at least 0.9, where 1 is the maximum; inactive = score below 0.9.
# Assays:
# [1] = read-out: Human Leukocyte Antigen - DR isotype (HLADR), HLA-DRA (gene 3122); assay: BSK_BE3C_HLADR: BioMAP Diversity Plus: BE3C Assay for Human Leukocyte Antigen - DR isotype (HLADR) Biomarker Activity (AID 2283032); settings: primary human bronchial epithelial cells; actives raise or lower the signal
# In short: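 Human primary bronchial epithelial cells (BE3C system) exposed to compound for 24 hours; cell-surface HLA-DR measured by ELISA, fitted bidirectionally relative to DMSO. Total protein by SRB in parallel cultures tracked cytotoxicity.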
# [2] = read-out: Vascular cell adhesion molecule 1 (VCAM1), VCAM1 (gene 7412); assay: BSK_4H_VCAM1: BioMAP Diversity Plus: 4H Assay for Vascular cell adhesion molecule 1 (VCAM1) Biomarker Activity (AID 2283033); settings: primary human endothelial cells (HUVEC); actives raise or lower the signal
# In short: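 Primary human umbilical vein endothelial cells, 4H stimulation system, treated for 24 h; cell-surface VCAM-1 quantified by ELISA. Bidirectional fitting against DMSO; cytotoxicity tracked by SRB total-protein staining in parallel cultures.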
# [3] = read-out: Interferon-gamma inducible Protein 10 (IP10), CXCL10 (gene 3627); assay: BSK_BE3C_IP10: BioMAP Diversity Plus: BE3C Assay for Interferon-gamma inducible Protein 10 (IP10) Biomarker Activity (AID 2283034); settings: primary human bronchial epithelial cells; actives raise or lower the signal
# In short: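 Primary human bronchial epithelial cells, with IP-10 measured by ELISA 24 hours after chemical dosing. Bidirectional fit against DMSO; cytotoxicity checked by SRB total protein staining in parallel cultures.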
# [4] = read-out: Monokine induced gamma interferon (MIG), CXCL9 (gene 4283); assay: BSK_BE3C_MIG: BioMAP Diversity Plus: BE3C Assay for Monokine induced gamma interferon (MIG) Biomarker Activity (AID 2283035); settings: primary human bronchial epithelial cells; actives raise or lower the signal;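 also: MIG protein measured by ELISA in BE3C cultures after 24 h of dosing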
# In short: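 ELISA read-out of MIG in human lung bronchial epithelial primary cultures, 24 h post-dosing. Bidirectional curve fit vs DMSO baseline.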
# [5] = read-out: Transforming growth factor beta 1 (TGFb1), TGFB1 (gene 7040); assay: BSK_BE3C_TGFb1: BioMAP Diversity Plus: BE3C Assay for Transforming growth factor beta 1 (TGFb1) Biomarker Activity (AID 2283036); settings: primary human bronchial epithelial cells; actives raise or lower the signal
# In short: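 Primary human bronchial epithelial cells dosed with chemical; TGF-b1 measured by ELISA 24 h after dosing. Bidirectional curve fitting against DMSO negative control; SRB total-protein staining in parallel cultures gauged cytotoxicity.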
# [6] = read-out: urokinase plasminogen activator (uPA), PLAU (gene 5328); assay: BSK_BE3C_uPA: BioMAP Diversity Plus: BE3C Assay for urokinase plasminogen activator (uPA) Biomarker Activity (AID 2283038); settings: primary human bronchial epithelial cells; actives raise or lower the signal;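 also: uPA protein level quantified by ELISA in cell cultures; uPA read one day after compound addition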
# In short: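 Using confluent primary human lung bronchial epithelial cultures, we dosed chemicals, waited 24 h, then ran a uPA ELISA, fitting bidirectionally against DMSO.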
# [7] = read-out: Urokinase-type plasminogen activator receptor (uPAR), PLAUR (gene 5329); assay: BSK_BE3C_uPAR: BioMAP Diversity Plus: BE3C Assay for Urokinase-type plasminogen activator receptor (uPAR) Biomarker Activity (AID 2283039); settings: primary human bronchial epithelial cells; actives raise or lower the signal;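 also: uPAR protein level measured by ELISA on the cells; cells exposed to compound for one day before measurement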
# In short: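 Primary human bronchial epithelial cells dosed for 24 h; uPAR quantified by ELISA with bidirectional fitting against DMSO. Overt cytotoxicity assessed in parallel cultures by SRB total-protein staining (0.1% SRB, 560 nm).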
# [8] = read-out: Interleukin-6 (IL6), IL6 (gene 3569); assay: BSK_CASM3C_IL6: BioMAP Diversity Plus: CASM3C Assay for Interleukin-6 (IL6) Biomarker Activity for (AID 2283040); settings: primary human coronary artery smooth muscle cells; actives raise or lower the signal
# [9] = read-out: Tissue plasminogen activator (tPA), PLAT (gene 5327); assay: BSK_BE3C_tPA: BioMAP Diversity Plus: BE3C Assay for Tissue plasminogen activator (tPA) Biomarker Activity (AID 2283041); settings: primary human bronchial epithelial cells; actives raise or lower the signal;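 also: tPA level quantified by ELISA one day after compound addition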
# In short: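 Primary human bronchial epithelial cells in the BE3C system, exposed to compound for 24 h. tPA was quantified by ELISA; DMSO served as baseline, with gain or loss of signal fitted. Cytotoxicity checked in parallel cultures by SRB total-protein staining.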
# [10] = read-out: Interleukin-8 (IL8), CXCL8 (gene 3576); assay: BSK_CASM3C_IL8: BioMAP Diversity Plus: CASM3C Assay for Interleukin-8 (IL8) Biomarker Activity (AID 2283042); settings: primary human coronary artery smooth muscle cells; actives raise or lower the signal;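 also: IL-8 protein level quantified by ELISA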
# [11] = read-out: Human Leukocyte Antigen - DR isotype (HLADR), HLA-DRA (gene 3122); assay: BSK_CASM3C_HLADR: BioMAP Diversity Plus: CASM3C Assay for Human Leukocyte Antigen - DR isotype (HLADR) Biomarker Activity (AID 2283043); settings: primary human coronary artery smooth muscle cells; actives raise or lower the signal;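 also: cell-surface HLA-DR protein level quantified by ELISA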
# [12] = read-out: Macrophage colony-stimulating factor (MCSF), CSF1 (gene 1435); assay: BSK_CASM3C_MCSF: BioMAP Diversity Plus: CASM3C Assay for Macrophage colony-stimulating factor (MCSF) Biomarker Activity (AID 2283044); settings: primary human coronary artery smooth muscle cells; actives raise or lower the signal;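 also: M-CSF protein amount quantified by ELISA after 24 h exposure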
# [13] = read-out: Low-density lipoprotein receptor (LDLR), LDLR (gene 3949); assay: BSK_CASM3C_LDLR: BioMAP Diversity Plus: CASM3C Assay for Low-density lipoprotein receptor (LDLR) Biomarker Activity (AID 2283045); settings: primary human coronary artery smooth muscle cells; actives raise or lower the signal;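 also: LDLR protein level on the cell surface quantified by ELISA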
# [14] = read-out: Monocyte Chemoattractant Protein-1 (MCP1), CCL2 (gene 6347); assay: BSK_CASM3C_MCP1: BioMAP Diversity Plus: CASM3C Assay for Monocyte Chemoattractant Protein-1 (MCP1) Biomarker Activity (AID 2283046); settings: primary human coronary artery smooth muscle cells; actives raise or lower the signal;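 also: MCP-1 level quantified by ELISA 24 h after dosing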
# [15] = BSK_CASM3C_Proliferation: Cell Proliferation Assessment in the BioMAP Diversity Plus: CASM3C Assay (AID 2283047); settings: primary human coronary artery smooth muscle cells;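 also: sulforhodamine B total protein stain as relative cell number at 560 nm; sub-confluent cells exposed 48 h before staining; fitted both ways against DMSO so gain or loss of cell number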
# [16] = read-out: Monokine induced gamma interferon (MIG), CXCL9 (gene 4283); assay: BSK_CASM3C_MIG: BioMAP Diversity Plus: CASM3C Assay for Monokine induced gamma interferon (MIG) Biomarker Activity (AID 2283048); settings: primary human coronary artery smooth muscle cells; actives raise or lower the signal;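 also: MIG protein level measured by ELISA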
# [17] = read-out: serum amyloid A (SAA), SAA1 (gene 6288); assay: BSK_CASM3C_SAA: BioMAP Diversity Plus: CASM3C Assay for serum amyloid A (SAA) Biomarker Activity (AID 2283049); settings: primary human coronary artery smooth muscle cells; actives raise or lower the signal;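 also: SAA protein level quantified by ELISA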
# [18] = BSK_CASM3C_SRB: Viability Assessment in the BioMAP Diversity Plus: CASM3C Assay (AID 2283050); settings: primary human coronary artery smooth muscle cells
# [19] = read-out: Thrombomodulin, THBD (gene 7056); assay: BSK_CASM3C_Thrombomodulin: BioMAP Diversity Plus: CASM3C Assay for Thrombomodulin Biomarker Activity (AID 2283051); settings: primary human coronary artery smooth muscle cells; actives raise or lower the signal;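 also: thrombomodulin protein level measured by ELISA 24 h after dosing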
# [20] = read-out: Plasminogen activator inhibitor-1 (PAI1), SERPINE1 (gene 5054); assay: BSK_BE3C_PAI1: BioMAP Diversity Plus: BE3C Assay for Plasminogen activator inhibitor-1 (PAI1) Biomarker Activity (AID 2283037); settings: primary human bronchial epithelial cells; actives raise or lower the signal
# In short: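 Primary human bronchial epithelial cells (BE3C system) exposed 24 h; PAI-1 quantified by ELISA. Parallel sulforhodamine B staining of total protein flags cytotoxicity. Bidirectional fit versus DMSO.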
structure (smiles),measurement,setting,value
OCC(O)CO,outcome,[1],inactive
same,outcome,[2],inactive
same,outcome,[3],inactive
same,outcome,[4],inactive
same,outcome,[5],inactive
same,outcome,[6],inactive
same,outcome,[7],inactive
same,outcome,[8],inactive
same,outcome,[9],inactive
same,outcome,[10],inactive
same,outcome,[11],inactive
same,outcome,[12],inactive
same,outcome,[13],inactive
same,outcome,[14],inactive
same,outcome,[15],inactive
same,outcome,[16],inactive
same,outcome,[17],inactive
same,outcome,[18],inactive
same,outcome,[19],inactive
NC(=Nc1ccccc1)Nc1ccccc1,outcome,[1],inactive
same,outcome,[2],inactive
same,outcome,[3],inactive
same,outcome,[4],inactive
same,outcome,[5],inactive
same,outcome,[20],inactive
same,outcome,[6],inactive
same,outcome,[7],inactive
same,outcome,[8],inactive
same,outcome,[9],inactive
same,outcome,[10],inactive
same,outcome,[11],inactive
same,AC50,[12],3.97 µM (active)
same,outcome,[13],inactive
same,outcome,[14],inactive
same,outcome,[15],inactive
same,outcome,[16],inactive
same,outcome,[17],inactive
same,outcome,[18],inactive
same,outcome,[19],inactive
O=C(O)CC(O)(CC(=O)O)C(=O)O,outcome,[1],inactive
same,outcome,[2],inactive
same,outcome,[3],inactive
same,outcome,[4],inactive
same,outcome,[5],inactive
same,outcome,[20],inactive
same,outcome,[6],inactive
same,outcome,[7],inactive
same,outcome,[8],inactive
same,outcome,[9],inactive
same,outcome,[10],inactive
same,outcome,[11],inactive
same,outcome,[12],inactive
same,outcome,[13],inactive
same,outcome,[14],inactive
same,outcome,[15],inactive
same,outcome,[16],inactive
same,outcome,[17],inactive
same,outcome,[18],inactive
same,outcome,[19],inactive
CC(=O)OC1CC(C)OC(C)O1 (centres undefined),outcome,[1],inactive
same,outcome,[2],inactive
same,outcome,[3],inactive
same,outcome,[4],inactive
same,outcome,[5],inactive
same,outcome,[20],inactive
same,outcome,[6],inactive
same,outcome,[7],inactive
same,outcome,[8],inactive
same,outcome,[9],inactive
same,outcome,[10],inactive
same,outcome,[11],inactive
same,outcome,[12],inactive
same,outcome,[13],inactive
same,outcome,[14],inactive
same,outcome,[15],inactive
same,outcome,[16],inactive
same,outcome,[17],inactive
same,outcome,[18],inactive
same,outcome,[19],inactive
C#CC(O)C(CC)CCCC (centres undefined),outcome,[1],inactive
same,outcome,[2],inactive
same,outcome,[3],inactive
same,outcome,[4],inactive
same,outcome,[5],inactive
same,outcome,[20],inactive
same,outcome,[6],inactive
same,outcome,[7],inactive
same,outcome,[8],inactive
same,outcome,[9],inactive
same,outcome,[10],inactive
same,outcome,[11],inactive
same,outcome,[12],inactive
same,outcome,[13],inactive
same,outcome,[14],inactive
same,AC50,[15],37 µM (active)
same,outcome,[16],inactive
same,outcome,[17],inactive
same,outcome,[18],inactive
same,outcome,[19],inactive
CC(=O)CC(c1ccccc1)c1c(O)c2ccccc2oc1=O (centres undefined),outcome,[1],inactive
same,outcome,[2],inactive
same,outcome,[3],inactive
same,outcome,[4],inactive
same,outcome,[5],inactive
same,outcome,[20],inactive
same,outcome,[6],inactive
same,outcome,[7],inactive
same,outcome,[8],inactive
same,outcome,[9],inactive
same,outcome,[10],inactive
same,outcome,[11],inactive
same,outcome,[12],inactive
same,outcome,[13],inactive
same,outcome,[14],inactive
same,outcome,[15],inactive
same,outcome,[16],inactive
same,outcome,[17],inactive
same,outcome,[18],inactive
same,outcome,[19],inactive
CCc1cc(C2=C(C(=O)O)N(c3ccccc3C(F)(F)F)S(=O)(=O)c3ccccc32)cc2c1OCO2,outcome,[1],inactive
same,outcome,[2],inactive
same,outcome,[3],inactive
same,outcome,[4],inactive
same,outcome,[5],inactive
same,outcome,[20],inactive
same,outcome,[6],inactive
same,outcome,[7],inactive
same,outcome,[8],inactive
same,outcome,[9],inactive
same,outcome,[10],inactive
same,AC50,[11],9.8 µM (active)
same,AC50,[12],19.8 µM (active)
same,AC50,[13],7.18 µM (active)
same,outcome,[14],inactive
same,outcome,[15],inactive
same,outcome,[16],inactive
same,outcome,[17],inactive
same,outcome,[18],inactive
same,outcome,[19],inactive
